Test results published in PubChem BioAssay.
Calls of active or inactive are those of the source.

experiment: budding yeast growth modifiers under rapamycin – strain BY4716, OD600, 96 h, primary screen (AID 1091); note: test concentration not given here; conditions: S. cerevisiae BY4716 + rapamycin, higher = more signal, called active from +8 up or from −8 down

| SMILES | z-score |
| --- | --- |
| C[C@]1(C(=O)NCCN2CCOCC2)c2ccccc2C(=O)N(Cc2ccc(OC(F)(F)F)cc2)[C@H]1c1ccc(CO)cc1 | -0.854 (inactive) |
| [N-]=[N+]=Nc1ccccc1[C@@H]1OC(c2ccc(OCCCO)cc2)=N[C@]1(CCS(=O)(=O)c1ccccc1)C(=O)NCCN1CCOCC1 | 0.519 (inactive) |
| CC(C)CN1C(=O)[C@@]2(Cc3ccccc31)c1ccccc1C(=O)N(Cc1ccccc1C(F)(F)F)[C@H]2c1ccc(CO)cc1 | -3 (inactive) |
| C=CC[C@]1(C(=O)N(C)C)N=C(c2ccc(OCCCO)cc2)O[C@H]1c1ccccc1N=[N+]=[N-] | -0.317 (inactive) |
| COc1cc2c(cc1OC)CN(C(=O)[C@H]1[C@@H]3C(=O)O[C@@H](c4ccccc4)[C@@H](c4ccccc4)N3[C@@H](c3ccc(OCCO)cc3)[C@]13C(=O)Nc1ccc(C#CC4(O)CCCCCC4)cc13)CC2 | 4.84 (inactive) |
| COCCCNC(=O)[C@@H]1c2ccccc2C(=O)N(Cc2ccccc2C(F)(F)F)[C@H]1c1ccc(CO)cc1 | -0.368 (inactive) |
| C=CC[C@]12N=C(c3ccc(OCCCO)cc3)O[C@H]1c1ccccc1N(C)C2=O | 0.532 (inactive) |
| CCCC[C@@H]1C[C@H]1[C@@H](NC(=O)c1cccnc1)c1ccc(-c2ccccc2)cc1 | -2.6 (inactive) |
| C[C@@H]1ON(c2ccc(C(=O)OC(C)(C)C)cc2)[C@H](c2ccc(Br)cc2)[C@H]1C(=O)N1C(=O)OC[C@H]1Cc1ccccc1 | 0.71 (inactive) |
| CC(C)CCC[C@@H](C)[C@H]1CC[C@@]2(C)C3=C(CC[C@]12C)[C@@]1(C)CC[C@H](OC(=O)c2ccc(Br)cc2)C(C)(C)C1CC3 (stereo partly specified) | -0.346 (inactive) |
| COc1cc2c(cc1O)C(C)N(Cc1cc3c(cc1Br)OCO3)CC2 (stereo unspecified) | -1.35 (inactive) |
| COc1c(C)cc(-c2cc3c(c(Cc4ccccc4)n2)[Si](C(C)C)(C(C)C)OC3)cc1C | 1.04 (inactive) |
| CN(C)CCCN1C(=O)[C@@]2(c3ccc([N+](=O)[O-])cc3)CC(=O)N(CC34CC5CC(CC(C5)C3)C4)[C@@H]2c2ccc(CO)cc21 | -1.06 (inactive) |
| CO[C@H]1O[C@H](CO)[C@@H](OC(=O)Nc2ccc(C(F)(F)F)cc2)[C@H](OC(=O)Nc2ccc3c(c2)OCO3)[C@H]1OC(=O)Nc1ccc2c(c1)OCO2 | 14.9 (active) |
| NC(=O)NCC#Cc1ccc2c(c1)[C@]1(C(=O)N2)[C@H](C(=O)Nc2nc3ccccc3s2)[C@H]2C(=O)O[C@H](c3ccccc3)[C@H](c3ccccc3)N2[C@@H]1c1ccc(O)cc1 | 7.47 (inactive) |
| COCCOC(=O)N1C(=O)[C@@]2(c3cc(C#CC4(O)CCCCCC4)ccc31)[C@H](C(=O)N1CCCCCCC1)[C@H]1C(=O)O[C@H](c3ccccc3)[C@H](c3ccccc3)N1[C@@H]2c1ccc(OCCO)cc1 | 2.39 (inactive) |
| COC(=O)[C@@]1(Cc2ccccc2)[C@H]2c3cc(C(=O)N4CCCC4)[nH]c3C[C@H]2CN1C(=O)c1ccccc1 | 0.0237 (inactive) |
| CCOC(=O)[C@H]1C/C=C/C[C@H](C(=O)OCC)C(=O)O[C@H]2[C@@H](OC)O[C@H](CO)[C@@H](OC(=O)CCc3ccccc3)[C@@H]2OC1=O | 15.2 (active) |

| SMILES | z-score |
| --- | --- |
| Cc1ccc(F)cc1S(=O)(=O)N[C@@H]1CCN(Cc2ccc(OC(C)C)cc2)C1 | -0.839 (inactive) |
| COCCOC(=O)N1C(=O)[C@@]2(c3cc(C#CC4=CCCCC4)ccc31)[C@H](C(=O)N1CCN(c3ncccn3)CC1)[C@H]1C(=O)O[C@H](c3ccccc3)[C@H](c3ccccc3)N1[C@@H]2c1ccc(O)cc1 | 2.1 (inactive) |
| COC(=O)C1(Cc2ccccc2)C=C2C(=C(C(C)C)C(=O)C2C)CN1 (stereo unspecified) | 0.471 (inactive) |
| O=C1O[C@H](c2ccccc2)[C@H](c2ccccc2)N2[C@H]1[C@@H](C(=O)O)[C@]1(C(=O)Nc3ccccc31)[C@H]2c1ccc(O)cc1 | 0.3 (inactive) |
| COc1ccc(NC(=O)O[C@H]2[C@H](OC(=O)Nc3ccc4c(c3)OCO4)[C@@H](OC(=O)Nc3ccc4c(c3)OCO4)[C@@H](OC)O[C@@H]2CO)cc1 | -0.31 (inactive) |
| COc1c(C)cc(-c2cc3c(c(-c4ccccc4)n2)[Si](C(C)C)(C(C)C)OC3)cc1C | -0.275 (inactive) |
| C[C@@H](OCc1ccccc1)C1NC(=O)[C@@]23C(=O)N[C@@H](Cc4ccccc4)C2[C@H](C)[C@@]2(C)O[C@H]2C3/C=C/C/C=C\CNC(=O)CNC1=O (stereo partly specified) | -0.929 (inactive) |
| COc1ccc([Si](C)(C)[C@@H]2[C@@H](CC(=O)N3CCC[C@H]3CO)O[C@]3(C(=O)N(Cc4ccc(N5C(=O)c6cccc7cccc5c67)cc4)c4ccccc43)[C@H]2C)cc1 | 0.922 (inactive) |
| CC1CC/C=C\[C@H]2OC34C=CCN(c5ccc6ccccc6c5)C(=O)[C@H]3N(C(CO)C(C)C)C(=O)[C@@H]4C2C(=O)O1 (stereo partly specified) | -0.797 (inactive) |
| COCCOC(=O)N1C(=O)[C@@]2(c3cc(C#CCC(C(=O)OC)C(=O)OC)ccc31)[C@H](c1ccc(OCCO)cc1)N1[C@H](c3ccccc3)[C@H](c3ccccc3)OC(=O)[C@H]1[C@@H]2C(=O)N1CCN(c2ncccn2)CC1 | 6.44 (inactive) |
| CCOC(=O)[C@H]1C/C=C/C[C@H](C(=O)OCC)C(=O)O[C@H]2[C@@H](OC)O[C@H](CO)[C@@H](OC(=O)Nc3ccc(OC)cc3)[C@@H]2OC1=O | 3.56 (inactive) |
| O=C1O[C@@H](c2ccccc2)[C@@H](c2ccccc2)N2[C@@H](c3ccc(O)cc3)[C@]3(C(=O)Nc4ccc(C#CC5=CCCCC5)cc43)[C@@H](C(=O)N3CCN(c4ncccn4)CC3)[C@H]12 | 0.566 (inactive) |
| CCCCN1CC=CC23O[C@@H]4/C=C\CCC(C)OC(=O)C4[C@H]2C(=O)N(CCCCCCO)[C@@H]3C1=O (stereo partly specified) | 0.045 (inactive) |
| CCOC(=O)C[C@H]1[C@H](OC(=O)c2ccc(-c3ccccc3)cc2)[C@@H](NC(=O)c2ccc3ccccc3n2)c2cc(OCCCO)ccc2N1C(=O)c1ccccc1 | 0.976 (inactive) |
| COc1ccc(NN2C(C(O)c3ccccn3)C=CC3C(=O)N(C4CCCCC4)C(=O)C32)cc1 (stereo unspecified) | 0.151 (inactive) |
| COc1cc(OC)c(C(O)C2C=CC3C(=O)N(c4ccccc4)C(=O)C3N2Nc2ccc(C#N)cc2)cc1Br (stereo unspecified) | -0.772 (inactive) |
| COc1ccc([Si](C)(C)[C@H]2[C@H](CCn3cc([C@H](O)c4ccccc4)nn3)O[C@@]3(C(=O)N(Cc4ccc(N5CCOC5=O)cc4)c4ccccc43)[C@@H]2C)cc1 | 3.45 (inactive) |
| CCCCC(CC)C(O)C1C=CC2C(=O)N(c3ccccc3)C(=O)C2N1Nc1ccc([N+](=O)[O-])cc1 (stereo unspecified) | 1.44 (inactive) |
